The source made the active and inactive calls. The calls were made as follows: active = hit-call score of the fitted dose curve at least 0.9, where 1 is the maximum; inactive = score below 0.9.
Test: APR_HepG2_MitoMass_1hr: Apredica 1-hour HepG2 Assay for Mitochondrial Mass (AID 2282674)
Details: high-content imaging, actives raise or lower the signal
Procedure: APR_HepG2_1hr is a cell-based, multiplexed-readout assay that uses HepG2, a human liver cell line, with measurements taken at 1 hour after chemical dosing in a 384-well plate.APR_HepG2_MitoMass_1hr is one of 10 assay component(s) measured or calculated from the APR_HepG2_1hr assay. It is designed to make measurements of cell phenotype, a form of morphology reporter, as detected with fluorescence intensity signals by HCS Fluorescent Imaging technology.Data from the assay component APR_HepG2_MitoMass_1hr was analyzed into 1 assay endpoint. This assay endpoint, APR_HepG2_MitoMass_1hr, was analyzed with bidirectional fitting relative to DMSO as the negative control and baseline of activity. Using a type of morphology reporter, gain or loss-of-signal activity can be used to understand changes in the signaling. Furthermore, this assay endpoint can be referred to as a primary readout, because this assay has produced multiple assay endpoints where this one serves a signaling function. To generalize the intended target to other relatable targets, this assay endpoint is annotated to the cell morphology intended target family, where the subfamily is organelle conformation.
Cells were treated with dimethyl sulfoxide (DMSO) as a solvent control at a final concentration of 0.5% v/v or with compounds in DMSO with a resulting final DMSO concentration of 0.5% v/v. Compound treatment was done at concentrations of 0.39, 0.78, 1.56, 3.12, 6.24, 12.5, 25, 50, 100, and 200 uM in duplicate on each plate. Cells were treated with compounds for 1, 24, or 72 hr. Carbonyl […] m-chloro-phenylhydrazone (CCCP) and taxol were used as positive controls for mitochondrial function and cytoskeletal stability, respectively; DMSO served as the negative control for this experiment. Cells were fixed by the direct addition of 50 uL formaldehyde in Hank's Balanced Salt Solution (HBSS) to a final concentration of 3.7%. After incubation in the fixation medium for 30 min at room temperature (293-298 K), cells were rinsed twice with HBSS and treated with cell permeabilization buffer (16 uL of 0.5% Triton X-100) for 10 min at room temperature (293-298 K) before labeling. For mitochondrial membrane potential and mitochondrial measurements, pre-fixed cells were incubated with 50 uL of MitoTracker Red CMXRos (Invitrogen) at a concentration of 250 nM for 30 min before fixation. In the remaining cases, post-fixed cells were labeled by incubation with a multiplexed mixture of primary antibodies in HBSS for 60 min at room temperature (293-298 K) to detect immunoreactivity of c-Jun (1:500), phospho-histone H3 (1:100), phospho-histone H2A.x (1:200), p53 (1:400), alpha-tubulin (1:200) and Hoechst 33342 (2 ug/mL). Cells were labeled for multiplexed imaging on two separate plates: a) Hoechst 33342, MitoTracker Red, phospho-histone H3, and alpha-tubulin, and b) Hoechst 33342, phospho-histone H2A.x, and c-Jun. A final rinse with HBSS (50 uL) was performed before analysis. The primary and secondary antibodies for the proteins were phospho-histone H3 (rabbit anti-phospho-histone H3 and FITC-donkey anti-rabbit IgG), phospho-histone H2A.x (mouse anti-phospho-histone H2A.x and FITC-donkey anti-mouse IgG), c-Jun (rabbit anti-phospho-c-Jun and Cy3-donkey anti-rabbit IgG), p53 (sheep anti-p53 and Cy5-donkey anti-sheep IgG), alpha-tubulin (mouse anti-alpha-tubulin and Cy5-donkey anti-mouse IgG). These antibodies are available as the CellCiphr HepG2 assay kit (Millipore).Digital images of each well were captured using a Cellomics ArrayScan VTI (Thermo Scientific Cellomics) (0.8 NA objective, 0.63x optical coupler, and XF-93 filter set) at 20x magnification. The images were acquired using the autofocus feature of the ArrayScan instrument, which entails the following steps. First, the camera focuses on channel 1 (Hoechst 33342), where nuclei are identified. Second, a Z offset of 1 um is used for capturing mitochondria (MitoTracker Red). Third, a Z offset of -2 um is used for capturing the cytoskeleton (tubulin). […]

Compound | outcome | AC50
CCCCN(CC)c1c([N+](=O)[O-])cc(C(F)(F)F)cc1[N+](=O)[O-] | inactive | –
COP(=O)(OC)C(O)C(Cl)(Cl)Cl (stereo not given) | inactive | –
O=c1ccc(=O)[nH][nH]1 | inactive | –
CN(C)[C@@H]1C(=O)C(C(N)=O)=C(O)[C@@]2(O)C(=O)C3=C(O)c4c(O)cccc4[C@@](C)(O)[C@H]3[C@H](O)[C@@H]12 | inactive | –
CCCSP(=O)(OCC)Oc1ccc(Br)cc1Cl (stereo not given) | inactive | –
CC(C)=CC1C(C(=O)OCN2C(=O)C3=C(CCCC3)C2=O)C1(C)C (stereo not given) | inactive | –
CSc1nc(NC(C)C)nc(NC(C)C)n1 | inactive | –
CCC(=NOC/C=C/Cl)C1=C(O)CC(C2CCOCC2)CC1=O (stereo not given) | inactive | –
CN(C)C(=O)Nc1cccc(C(F)(F)F)c1 | inactive | –
CCCCSP(=O)(SCCCC)SCCCC | inactive | –
CNC(=O)ON=C(C)SC | inactive | –
CCOC(=O)COc1cc(-c2nn(C)c(OC(F)F)c2Cl)c(F)cc1Cl | inactive | –
C#CCC1=C(C)C(OC(=O)C2C(C=C(C)C)C2(C)C)CC1=O (stereo not given) | inactive | –
CSc1nnc(C(C)(C)C)c(=O)n1N | inactive | –
C#CC(C)(C)NC(=O)c1cc(Cl)cc(Cl)c1 | inactive | –
FC(F)C(F)(F)OCC(Cn1cncn1)c1ccc(Cl)cc1Cl (stereo not given) | inactive | –
CCCSP(=O)(OCC)SCCC | inactive | –
CCC(=O)Nc1ccc(Cl)c(Cl)c1 | inactive | –
CCOP(=S)(OCC)Oc1cc(C)nc(C(C)C)n1 | inactive | –
CC(C)[C@H](C(=O)O[C@H](C#N)c1cccc(Oc2ccccc2)c1)c1ccc(Cl)cc1 | inactive | –

Compound | outcome | AC50
CNC(=O)Oc1cccc2c1OC(C)(C)O2 | inactive | –
CCOP(=S)(OCC)SCCSCC | inactive | –
CC1=NNC(=O)N(/N=C/c2cccnc2)C1 | inactive | –
CC[C@H](C)[C@H]1O[C@]2(C=C[C@@H]1C)C[C@@H]1C[C@@H](C/C=C(\C)[C@@H](O[C@H]3C[C@H](OC)[C@@H](O[C@H]4C[C@H](OC)[C@@H](NC)[C@H](C)O4)[C@H](C)O3)[C@@H](C)/C=C/C=C3\CO[C@@H]4[C@H](O)C(C)=C[C@@H](C(=O)O1)[C@]34O)O2 | inactive | –
CC(C1CC1)C(O)(Cn1cncn1)c1ccc(Cl)cc1 (stereo not given) | inactive | –
Cc1cc(C2CC2)nc(Nc2ccccc2)n1 | inactive | –
O=[N+]([O-])c1cc(C(F)(F)F)c(Cl)c([N+](=O)[O-])c1Nc1ncc(C(F)(F)F)cc1Cl | – | 103 µM (active)
CSC1=N[C@@](C)(c2ccccc2)C(=O)N1Nc1ccccc1 | inactive | –
C=C(C)[C@H]1Cc2c(ccc3c2O[C@@H]2COc4cc(OC)c(OC)cc4[C@@H]2C3=O)O1 | inactive | –
CCCOCC(=Nc1ccc(Cl)cc1C(F)(F)F)n1ccnc1 | inactive | –
CCNc1nc(Cl)nc(NC(C)(C)C#N)n1 | inactive | –
CNc1cnn(-c2cccc(C(F)(F)F)c2)c(=O)c1Cl | inactive | –
CCc1cccc(CC)c1N(COC)C(=O)CCl | inactive | –
COP(=O)(NC(C)=O)SC (stereo not given) | inactive | –
CCCCOC(=O)c1ccccc1C(=O)O | inactive | –
Nc1c(Cl)cc([N+](=O)[O-])cc1Cl | inactive | –
CC(=NC#N)N(C)Cc1ccc(Cl)nc1 | inactive | –
COc1cc(OC)nc(Sc2cccc(Cl)c2C(=O)O)n1 | inactive | –
COc1cccc(C(=O)NN(C(=O)c2cc(C)cc(C)c2)C(C)(C)C)c1C | inactive | –
C[Si](Cn1cncn1)(c1ccc(F)cc1)c1ccc(F)cc1 | inactive | –

— PubChem BioAssay (EPA / NIEHS)
